# Results published in the supplement of paper PMC13094657.
# ± gives the standard deviation of the averaged measurements.
# Tested on: MDA-MB-231
# Assay: kynurenine production, fold change vs DMSO IFNg/TNF control; higher = more kynurenine produced (less inhibition)
# Conditions: pre-treatment time: 18 h then 24 h IFNg/TNF
# How it was run: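 Fold change over cytokine-stimulated vehicle wells on the same plate is the measure used for kynurenine production, averaged across duplicate plates in the first screening round. MDA-MB-231 cells, seeded 24 h beforehand at 7 × 10^4/well in 96-well plates, were pre-treated 18 h with each natural product in 0.1% DMSO and stimulated 24 h at 37°C with IFNγ (1 U/ml) and TNF (6.25 ng/ml). Supernatants were read at 492 nm following trichloroacetic acid and p-dimethylaminobenzaldehyde treatment, against 0–100 μM standards.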
row,Structure (SMILES),kynurenine production
1,CC1=C[C@H]2[C@@]3(O)[C@H](C)[C@@H](O)[C@]4(O)[C@H]([C@@H]3C=C(CO)C[C@]2(O)C1=O)C4(C)C [Phorbol] (compound dose: 10 uM),0.894 ± 0.041
2,C[C@@]12C[C@@H](c3ccoc3)OC(=O)[C@@H]1CC[C@]1(C)[C@H]2[C@@H]2C=C[C@@]1(O)C(=O)O2 [Columbin] (compound dose: 10 uM),0.882 ± 0.2
3,O=C([O-])c1ccc[n+]([C@@H]2O[C@H](CO)[C@@H](O)[C@H]2O)c1 [Nicotinic acid riboside] (compound dose: 10 uM),0.364 ± 0.35
